# According to PubChem BioAssay:
# Calls of active or inactive are those of the source.
# Experiments:
# [1] = compound effects on lung adenocarcinoma cell viability – A549, calcein-AM fluorescence, 48 h, basal, profiling panel (AID 1162); settings: higher = more signal
# [2] = compound effects on differentiated 3T3-L1 adipocyte viability – cell-based, 3T3-L1 adipocytes, calcein-AM fluorescence, 48 h, basal, profiling panel (AID 1163); settings: 3T3-L1 adipocytes viability, higher = more signal
# [3] = compound effects on hepatocellular carcinoma cell viability – HepG2, calcein-AM fluorescence, 48 h, basal, profiling panel (AID 1164); settings: higher = more signal
# [4] = compound effects on multiple myeloma cell viability – MM1S, calcein-AM fluorescence, 48 h, basal, profiling panel (AID 1165); settings: higher = more signal;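 note: viability of MM1S multiple myeloma cells under basal unstimulated conditions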
# [5] = calcein-AM signal in unstimulated myeloma cells – cell-based, calcein-AM fluorescence, 48 h, PK04 Diversity Set, profiling panel (AID 1166); settings: RPMI8226 myeloma viability, higher = more signal;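 note: cells grown under basal conditions without added stimulus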
# [6] = JC-1 mitochondrial signal, unstimulated HepG2 cells – cell-based, JC-1 fluorescence, 24 h, 100 nL compound, profiling panel (AID 1167); settings: HepG2 mitochondrial potential, higher = more signal
# [7] = JC-1 mitochondrial signal, unstimulated adipocytes – cell-based, JC-1 fluorescence, 3T3-L1 adipocytes, 24 h, 100 nL compound, profiling panel (AID 1168); settings: JC-1 mitochondrial fluorescence, higher = more signal, called active from +8 up or from −8 down
# [8] = JC-1 mitochondrial signal, unstimulated myeloma cells – cell-based, JC-1 fluorescence, RPMI8226, 24 h, 100 nL compound, profiling panel (AID 1169); settings: JC-1 mitochondrial potential fluorescence, higher = more signal
# [9] = JC-1 mitochondrial signal, unstimulated MM1S myeloma – cell-based, JC-1 fluorescence, 24 h, 100 nL compound, profiling panel (AID 1170); settings: MM1S mitochondrial potential, higher = more signal
# [10] = resazurin metabolic signal in A549 cells – cell-based, resazurin fluorescence, 24 h, PK04 Diversity Set, profiling panel (AID 1171); settings: A549 viability, higher = more signal, called active from +8 up or from −8 down
# Note: test concentration not given here.
Structure (SMILES),z-score [1],z-score [2],z-score [3],z-score [4],z-score [5],z-score [6],z-score [7],z-score [8],z-score [9],z-score [10]
COc1ccc(CCNC(=O)[C@@]2(C)c3ccccc3C(=O)N(Cc3ccc(OC(F)(F)F)cc3)[C@H]2c2ccc(CO)cc2)cc1,0.109,0.965,-0.0665,-2.23,-2.3,2.56,0.434 (inactive),-0.114,0.0946,2.43 (inactive)
O=C1NC(=O)C2C1C=CC(C(O)c1ccc(F)cc1)N2Nc1ccc(Cl)cc1Cl (stereo not given),-2.35,-0.275,-3.57,-2.88,-2.29,-3.47,-0.472 (inactive),-0.0645,0.174,-2.11 (inactive)
COc1ccc([Si](C)(C)[C@H]2[C@H](CC(=O)N3CCC[C@H]3CO)O[C@@]3(C(=O)N(C)c4ccccc43)[C@@H]2C)cc1,0.183,-0.522,0.233,0.0008,0.143,-1.03,-0.223 (inactive),0.812,-0.265,-0.394 (inactive)
COc1ccc(C(O)C2C=CC3C(=O)N(C)C(=O)C3N2Nc2ccccc2)cc1 (stereo not given),-1.12,-0.221,-0.393,0.291,-0.301,-1.27,-0.0635 (inactive),-0.176,-0.153,-1.27 (inactive)
O=C1O[C@@H](c2ccccc2)[C@@H](c2ccccc2)N2[C@@H](c3ccc(OCCO)cc3)[C@]3(C(=O)Nc4ccc(C#CC5=CCCCC5)cc43)[C@@H](C(=O)Nc3nc4ccccc4s3)[C@H]12,0.583,0.0884,0.803,-1.69,-2.18,-3.08,-0.395 (inactive),-1.12,-1.92,-1.27 (inactive)
CN1C(=O)C2C=CC(C(O)c3ccc(I)cc3)N(N(c3ccccc3)c3ccccc3)C2C1=O (stereo not given),-0.62,-1.15,-0.0518,-0.0182,-0.726,-0.994,-1.67 (inactive),-0.251,-0.752,-0.614 (inactive)
CCOC(=O)C[C@H]1[C@H](OC(=O)Cc2ccc3c(c2)OCO3)[C@@H](NC(=O)CC(C)C)c2cc(OCCCO)ccc2N1C(=O)c1ccc2ccccc2n1,0.415,1.37,-0.236,0.383,-0.577,0.218,0.0499 (inactive),0.01,-0.659,0.194 (inactive)
C=CC[C@]12N=C(c3ccc(OCCCO)cc3)O[C@H]1c1ccccc1N(CCC)C2=O,-1.36,0.538,-0.454,-2.03,-3.07,0.788,1.85 (inactive),-1.07,-0.207,0.266 (inactive)
CCCCN1CC=CC23O[C@@H]4/C=C\CCCOC(=O)C4[C@H]2C(=O)N(CCCCCCO)[C@@H]3C1=O (stereo not given in full),-0.0075,1.61,0.331,1.42,0.88,0.608,1.38 (inactive),0.16,-1.05,0.851 (inactive)
C=CCOC(=O)[C@@H]1[C@H]2C(=O)O[C@H](c3ccccc3)[C@H](c3ccccc3)N2[C@H](c2ccc(OCCOC(=O)[C@H]3C[C@H]4C(=O)N[C@@H](CCCCN(C)C)C(=O)N4[C@H]3c3cccc(OCCO)c3)cc2)[C@@]12C(=O)Nc1ccccc12,-0.555,-0.453,-0.113,0.293,-2.17,-1.29,-0.5 (inactive),-0.928,-0.689,0.64 (inactive)
COCCCNC(=O)[C@@]1(Cc2ccccc2I)c2ccccc2C(=O)N(C2CCCCC2)[C@H]1c1ccc(CO)cc1,-0.126,0.2,-0.335,-0.339,-0.0802,1.29,-0.276 (inactive),-0.794,-1.01,1.59 (inactive)
COC(=O)[C@]1(Cc2ccccc2N=[N+]=[N-])N=C(c2ccc(OCCCO)cc2)O[C@@H]1c1ccccc1CN=[N+]=[N-],-3.36,-0.677,-5.59,-3.59,-3.98,-1.76,-1.07 (inactive),-1.16,-2.61,-2.26 (inactive)
[N-]=[N+]=NCc1ccccc1[C@H]1OC(c2ccc(OCCCO)cc2)=N[C@@]1(Cc1ccccc1N=[N+]=[N-])C(N)=O,-0.0372,-0.117,-0.18,-1.84,-1.76,-0.255,0.199 (inactive),-1.06,-0.928,0.85 (inactive)
CC(C)C[C@@H]1NC(=O)[C@@H]2C[C@H](C(=O)NCCCCCCNC(=O)CS)[C@H](c3ccc(O)cc3)N2C1=O,0.191,0.963,-0.892,-0.523,0.037,-1.69,-0.226 (inactive),-0.684,-0.391,-0.399 (inactive)
Cc1ccc(S[C@]2(C(=O)NC(C)C)CC(=O)N(Cc3ccccc3)[C@@H]2c2ccc(CO)cc2)cc1,1.72,-0.089,1.15,0.0456,1.23,1.18,0.391 (inactive),0.135,-0.177,-0.3 (inactive)
COC(=O)[C@@]1(Cc2ccc(OC)cc2)[C@H]2c3cc(C(=O)N(C)C)n(Cc4c(CO)[nH]cc(C)c4=O)c3C[C@H]2CN1C(=O)c1ccccc1,-1.38,-0.621,-0.177,-0.314,-0.411,-0.67,-1.33 (inactive),-0.0347,-1.24,0.252 (inactive)
C=C(C(=O)CC[C@@H](OC(=O)c1ccccc1-c1ccccc1C(=O)O)c1ccc(CO)o1)C(C)C,-0.656,0.231,0.473,-1.33,-0.951,-1.54,-0.747 (inactive),-0.479,-0.0298,-0.359 (inactive)
COC(=O)[C@@]1(Cc2ccc(F)cc2)[C@H]2c3cc(C(=O)N(C)C)n(CCF)c3C[C@H]2CN1C(=O)c1ccccc1,-0.063,-0.138,0.121,0.066,0.266,-0.0126,0.696 (inactive),-0.37,0.328,-0.957 (inactive)
COc1ccc(C(=O)Nc2ccc(CN3C(=O)[C@]4(O[C@H](CC(=O)N(CCO)Cc5ccccc5)[C@@H]([Si](C)(C)c5ccc(OC)cc5)[C@@H]4C)c4ccccc43)cc2)cc1,-0.937,1.19,-1.52,-1.92,-2.73,0.353,0.324 (inactive),-1.02,-0.692,-2.04 (inactive)
NCCCCCCNC(=O)[C@@H]1C[C@@H]2C(=O)NCC(=O)N2[C@@H]1c1cccc(OCCO)c1,0.51,0.22,1.06,0.604,-0.431,1.14,0.885 (inactive),0.533,0.307,0.678 (inactive)
O=C1C[C@@](C(=O)NCC(F)(F)F)(c2ccc([N+](=O)[O-])cc2)[C@@H](c2ccc(CO)cc2I)N1CC12CC3CC(CC(C3)C1)C2,-2.05,0.463,-5.2,-3.84,-4.03,-0.436,2.16 (inactive),-0.9,-2.17,-3.86 (inactive)
COc1ccc(C(=O)Nc2cccc(CN3C(=O)[C@]4(O[C@H](CC(=O)N(CCO)Cc5ccccc5)[C@@H]([Si](C)(C)c5ccc(OC)cc5)[C@@H]4C)c4ccccc43)c2)cc1,-0.983,0.385,-0.801,-0.829,-3.92,0.52,1.3 (inactive),-0.877,-1.51,-1.51 (inactive)
COC(=O)[C@@]1(Cc2ccc(F)cc2)[C@H]2c3cc(C(=O)N(C)C)n(Cc4ccsc4Br)c3C[C@H]2CN1C(=O)c1ccccc1,-0.981,-0.291,0.191,-0.766,-0.985,2.64,0.18 (inactive),0.415,-1.17,-0.836 (inactive)
C=CC[C@H](OC(=O)Nc1ccc(SC)cc1)c1ccc(O)c(F)c1,-1.24,-0.152,-1.82,-1.59,-1.64,-3.17,2.25 (inactive),-0.325,-0.716,-1.01 (inactive)
O=C(NC1CC1)[C@@H]1c2ccccc2C(=O)N(C2CCCCC2)[C@H]1c1ccc(CO)cc1,1.35,-0.27,1.12,-0.856,-0.591,1.38,-0.724 (inactive),0.512,-0.256,0.0989 (inactive)
COc1ccc(CCNC(=O)[C@@]2(c3ccc([N+](=O)[O-])cc3)CC(=O)N(C3CCCCC3)[C@@H]2c2ccc(CO)cc2I)cc1,0.507,0.969,-0.348,-2.41,-2.58,1.31,0.72 (inactive),-0.293,0.379,-1.11 (inactive)
COC(=O)[C@@]1(Cc2ccccc2)[C@H]2c3cc(C(=O)N(C)C)n(CCF)c3C[C@H]2CN1C(=O)c1ccccc1,-1.23,-0.386,-0.561,0.258,-0.57,0.376,-0.874 (inactive),0.328,-0.294,-0.818 (inactive)
C=C(COC)C(=O)CC[C@H](OC(C)=O)c1ccccc1OCCO,0.0878,2.22,-0.699,-3.39,-1.97,1.61,0.862 (inactive),-0.699,-1.18,-0.164 (inactive)
Cc1ccc(S[C@]2(C(=O)NC(C)C)CC(=O)N(Cc3ccccc3)[C@@H]2c2ccc(CO)cc2I)cc1,0.15,0.547,1,-2.02,-1.69,0.744,0.98 (inactive),-0.25,-1.23,-1.13 (inactive)
